The values below come from PubChem BioAssay.

Active and inactive are the calls of the source. Unless noted, how the calls were made is not given here.

The nature of test [1]: resazurin metabolic signal in HepG2 cells – cell-based, resazurin fluorescence, 24 h, PK04 Diversity Set, profiling panel (AID 1172). The note with it: HepG2 viability, higher = more signal.
Test [2] is described as follows: budding yeast growth changes without added modifier – OD600, strain BY4716, 24 h, basal condition, primary screen (AID 1173). The following applies: S. cerevisiae BY4716 growth, OD600, 24 h; higher = more signal, called active from +8 up or from −8 down.
Test [3] in a line: viability profiling in MM1S myeloma cells – cell-based, resazurin fluorescence, basal, 24 h, PK04 Diversity Set, profiling panel (AID 1174). The following applies: higher = more signal, called active from +8 up or from −8 down.
The target in test [4] is Dihydroorotate dehydrogenase (quinone), mitochondrial (Plasmodium falciparum (isolate 3D7)) (UniProt Q08210). The test is described as follows: inhibition of P. falciparum DHODH – biochemical, C-terminal His tag, absorbance 600 nm, primary screen (AID 1175).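 Further: recombinant parasite enzyme with a five histidine tag at its C terminus.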 The note with it: PfDHODH enzyme, DCIP absorbance 600 nm; higher = more signal, called active from +8 up or from −8 down.

A short description of test [5]: inhibition of PAO1 biofilm formation – strain PAO1, LB-PBS medium, absorbance 600 nm, primary screen (AID 1176). The note with it: P. aeruginosa PAO1 growth/biofilm, A600, 12 h; higher = more signal.
Test [6] is described as follows: growth modulation of vineyard yeast isolate – strain RM11-1a, OD600, basal, 24 h, primary screen (AID 1177).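 Further: cultures grown under basal conditions with no added stressor.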 The following applies: S. cerevisiae RM11-1a growth, OD600, 24 h; higher = more signal, called active from +8 up or from −8 down.
The nature of test [7]: growth of efflux-deficient E. coli DRC39 – strain DRC39, OD650, 24 h, E. coli filamentation inducers, primary screen (AID 1178).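 Further: growth measured as culture turbidity by optical density at 650 nm.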 The note with it: E. coli DRC39 acrAB, higher = more signal, called active from +8 up or from −8 down.
Test [8] is described as follows: growth of efflux-deficient E. coli DRC39 – strain DRC39, OD650, 48 h, E. coli filamentation inducers, primary screen (AID 1179).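 Further: screen aims at cell division blockers that make cells filament.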 The note with it: E. coli DRC39 delta-acrAB growth, higher = more signal, called active from +8 up or from −8 down.
The nature of test [9]: viability profiling in RPMI8226 myeloma cells – cell-based, resazurin fluorescence, basal, 24 h, PK04 Diversity Set, profiling panel (AID 1180).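 Further: RPMI8826 multiple myeloma cell line at 5000 cells per well.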 The note with it: higher = more signal. On the technique in general: Resazurin is reduced to fluorescent resorufin, in cell work by metabolically active cells.
Test [10] deals with E3 ubiquitin-protein ligase XIAP (Homo sapiens) (UniProt P98170). Kind of test: small molecules binding XIAP protein – biophysical, small-molecule microarray, fluorescence 635 nm, primary screen (AID 1181).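 Further: score merges 667 nm emission and signal to noise over triplicate slides.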 The following applies: higher = more signal.
Test [11] concerns XIP peptide (Xip251-270) binding. The test is described as follows: XIP fragment 251-270 binding compounds – biochemical, small-molecule microarray, fluorescence 635/667 nm, 0.1 µg/mL protein, primary screen (AID 1182). The following applies: fluorescent protein binding, 635 nm, higher = more signal, called active from +8 up or from −8 down.
In the next test the test system is XIP peptide (Xip251-270). Kind of test: compounds binding XIP fragment 251-270 – biochemical, small-molecule microarray, fluorescence 635/667 nm, 0.5 µg/mL protein, primary screen (AID 1183). The note with it: fluorescence 635 nm, higher = more signal.
A short description of test [12]: blood-stage malaria parasite viability loss – strain 3D7, DAPI fluorescence, 100 nL, primary screen (AID 1184).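 Further: parasites grown inside human red blood cells in medium with human serum.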 The note with it: P. falciparum 3D7 growth, 3 d, higher = more signal.
In test [13] the target is Homeobox protein Hox-A13 (Mus musculus) (UniProt Q62424). The test is described as follows: disruptors of Hoxa13 oligonucleotide interaction – biochemical, fluorescence polarization, labeled oligonucleotide, primary screen (AID 1185). The note with it: Hoxa13:DNA binding, 15 min, higher = more signal, called active from +8 up or from −8 down. Background: Polarisation of emitted light reports the rotation of a fluorescent probe.

Test [14] is described as follows: blockers of DNA damage checkpoint Chk1 activation – imaging, HeLa, hydroxyurea, phospho-Chk1 antibody, percent positive cells, primary screen (AID 1186). The following applies: hydroxyurea-induced phospho-Chk1 immunofluorescence imaging, higher = more signal.
Test [15] can be described thus: blockers of DNA damage checkpoint Chk1 activation – imaging, HeLa, hydroxyurea, phospho-Chk1 nuclear intensity, primary screen (AID 1187). The following applies: hydroxyurea-induced phospho-Chk1 immunofluorescence imaging, higher = more signal.

Chain of Homeobox protein Hox-A13 (Mus musculus) (Q62424 whole entry, looked up): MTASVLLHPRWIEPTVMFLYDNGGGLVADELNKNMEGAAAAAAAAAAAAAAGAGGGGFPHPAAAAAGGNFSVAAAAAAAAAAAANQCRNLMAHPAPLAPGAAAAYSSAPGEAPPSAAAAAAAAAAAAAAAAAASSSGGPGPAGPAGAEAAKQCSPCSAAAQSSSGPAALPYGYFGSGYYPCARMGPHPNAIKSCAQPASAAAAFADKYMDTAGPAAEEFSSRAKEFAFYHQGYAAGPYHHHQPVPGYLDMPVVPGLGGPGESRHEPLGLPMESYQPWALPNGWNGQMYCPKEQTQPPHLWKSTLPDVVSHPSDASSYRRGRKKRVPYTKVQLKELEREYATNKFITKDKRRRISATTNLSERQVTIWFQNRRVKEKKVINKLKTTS
Chain of Dihydroorotate dehydrogenase (quinone), mitochondrial (Plasmodium falciparum (isolate 3D7)) (Q08210 whole entry, looked up): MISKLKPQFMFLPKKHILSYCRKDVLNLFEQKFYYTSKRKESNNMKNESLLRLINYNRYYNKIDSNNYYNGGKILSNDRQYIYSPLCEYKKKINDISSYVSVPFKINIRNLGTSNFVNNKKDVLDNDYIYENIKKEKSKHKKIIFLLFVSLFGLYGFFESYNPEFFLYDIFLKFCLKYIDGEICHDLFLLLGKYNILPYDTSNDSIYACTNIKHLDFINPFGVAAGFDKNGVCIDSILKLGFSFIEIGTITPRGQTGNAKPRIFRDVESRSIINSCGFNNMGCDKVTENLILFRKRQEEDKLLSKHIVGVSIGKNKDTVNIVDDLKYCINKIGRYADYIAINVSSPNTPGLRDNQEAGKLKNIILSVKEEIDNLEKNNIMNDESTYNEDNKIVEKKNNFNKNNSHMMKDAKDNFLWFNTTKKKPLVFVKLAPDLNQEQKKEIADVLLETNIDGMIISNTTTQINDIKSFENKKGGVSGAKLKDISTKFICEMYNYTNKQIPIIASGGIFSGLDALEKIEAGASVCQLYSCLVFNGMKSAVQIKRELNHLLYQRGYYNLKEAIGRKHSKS
Chain of E3 ubiquitin-protein ligase XIAP (Homo sapiens) (P98170 whole entry, looked up, the tested form may be a part): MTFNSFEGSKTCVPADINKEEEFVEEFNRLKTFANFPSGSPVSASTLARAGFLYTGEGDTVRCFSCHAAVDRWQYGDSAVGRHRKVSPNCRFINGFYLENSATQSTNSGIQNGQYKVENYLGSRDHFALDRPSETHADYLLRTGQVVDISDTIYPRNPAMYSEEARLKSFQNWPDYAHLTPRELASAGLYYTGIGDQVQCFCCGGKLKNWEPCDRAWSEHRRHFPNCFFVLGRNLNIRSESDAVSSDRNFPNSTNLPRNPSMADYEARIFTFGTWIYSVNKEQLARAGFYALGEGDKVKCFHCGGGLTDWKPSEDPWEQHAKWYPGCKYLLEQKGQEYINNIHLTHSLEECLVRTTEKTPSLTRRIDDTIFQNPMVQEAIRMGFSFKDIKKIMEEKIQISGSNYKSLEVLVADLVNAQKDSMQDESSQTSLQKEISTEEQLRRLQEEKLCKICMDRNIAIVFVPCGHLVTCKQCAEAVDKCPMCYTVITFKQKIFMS

As to `CC(C)CN1C(=O)[C@@]2(c3ccc([N+](=O)[O-])cc3)CC(=O)N(C3CCCCC3)[C@@H]2c2ccc(CO)cc21`, the z-score in test [1] is -0.321; in test [2], 0.669 (inactive); in test [3], -0.248 (inactive); in test [5] it was 0.292 (inactive); in test [6], 0.488 (inactive); in [7] it was 0.0743 (inactive). Besides, the z-score in test [8] was 0.922 (inactive); in [9], -0.323; in [12], -0.643; in test [13], -0.113 (inactive); in [14] it was 0.0566 (inactive); in test [15], 0.558 (inactive). Further, the composite z-score in test [4] is -13.6 (active); in test [10], 0.119; in [11], -0.0685 (inactive); in the test on XIP peptide (Xip251-270), -0.57.

As for `C[N+](C)(C)CCCCCCNC(=O)[C@H]1C[C@H]2C(=O)N[C@@H](Cc3ccccc3)C(=O)N2[C@H]1c1cccc(OCCO)c1`, the z-score was 0.384 in test [1]; 0.0938 (inactive) in [2]; 0.313 (inactive) in test [3]; 0.255 (inactive) in [5]; 0.548 (inactive) in test [6]; 0.395 (inactive) in [7]. Besides, the z-score was 0.551 (inactive) in [8]; 0.23 in test [9]; -0.463 in test [12]; -5.91 (inactive) in test [13]; 0.685 (inactive) in test [14]; 0.484 (inactive) in test [15]. For the same compound, the composite z-score in test [4] was -1.22 (inactive); in test [10] it was -0.144; in test [11], 0.875 (inactive); in the test with XIP peptide (Xip251-270) it was 0.817.

`COC(=O)c1c2oc(c1C(=O)OC)C(=O)N[C@@H](C(C)C)Cn1cc(nn1)C1(CCCCC1)NC(=O)N[C@H](CO)CC2`: the z-score was 1.61 in test [1]; -1.04 (inactive) in test [2]; 1.31 (inactive) in [3]; 0.985 (inactive) in test [5]; -0.719 (inactive) in test [6]; 0.925 (inactive) in [7]. Further, the z-score was 1.11 (inactive) in [8]; 1.07 in [9]; 0.0538 in test [12]; -0.587 (inactive) in test [13]; 0.193 (inactive) in test [14]; 0.284 (inactive) in [15]. In addition, the composite z-score in [4] is 0.0825 (inactive); in [10], 0.098; in test [11] it was 0.0023 (inactive); in the test with XIP peptide (Xip251-270) it was 0.0911.

With `CCCCCCCCCCC(O)C1C=CC2C(=O)NC(=O)C2N1Nc1ccc(Cl)cc1Cl` (stereo not given), the z-score in [1] is -2.55; in test [2], -1.08 (inactive); in test [3], -1.76 (inactive); in test [5] it was 0.201 (inactive); in test [6], 1.69 (inactive); in test [7] it was -0.801 (inactive). Also, the z-score in [8] was -1.27 (inactive); in test [9], -1.51; in test [12] it was -0.642; in [13], -0.739 (inactive); in test [14] it was 0.387 (inactive); in [15], 0.006 (inactive). Moreover, the composite z-score in test [4] is 0.762 (inactive); in test [10], -0.102; in [11], 3.34 (inactive); in the test on XIP peptide (Xip251-270) it was -0.333.

Regarding `COC(=O)[C@H](Cc1ccccc1)N[C@H](/C=C/C1CC1)[C@@H](O)Cc1ccccc1`, the z-score in test [1] is 1; in test [2], -4.55 (inactive); in test [3] it was 1.2 (inactive); in test [5] it was -0.708 (inactive); in test [6], -1.44 (inactive); in test [7] it was 1.58 (inactive). The z-score was 0.398 (inactive) in [8]; 0.663 in test [9]; -0.873 in [12]; -5.24 (inactive) in [13]; -0.748 (inactive) in [14]; -0.39 (inactive) in test [15]. Besides, the composite z-score was 1.14 (inactive) in test [4], -0.195 in test [10], -0.126 (inactive) in [11] and 0.34 with XIP peptide (Xip251-270).

For the compound `CCN(CC)c1ccc(N2CC=CC34O[C@@H]5C=CCOC(=O)[C@@H]5[C@H]3C(=O)N(CCCCCCO)[C@@H]4C2=O)cc1` (stereo not given in full), the z-score was 1.35 in test [1]; -0.532 (inactive) in test [2]; 1.27 (inactive) in test [3]; -0.152 (inactive) in [5]; -0.5 (inactive) in [6]; 0.918 (inactive) in [7]. The z-score in test [8] was 0.701 (inactive); in [9], 1.45; in test [12] it was -0.897; in test [13] it was -5.54 (inactive); in test [14], 0.234 (inactive); in [15] it was 0.722 (inactive). In addition, the composite z-score in test [4] was 0.466 (inactive); in test [10], 0.212; in test [11] it was 1.07 (inactive); in the test on XIP peptide (Xip251-270) it was 0.659.

On to `CCOC(=O)C1=C[C@@H](C(C)C)N(S(=O)(=O)c2ccc(C)cc2)[C@H]1c1ccccc1F`, for which the z-score in test [1] was -0.298; in test [2] it was 0.81 (inactive); in test [3], -0.328 (inactive); in test [5], 0.133 (inactive); in [6], 0.411 (inactive); in [7], -0.77 (inactive). The z-score was 0.0503 (inactive) in test [8]; -0.807 in [9]; -0.864 in [12]; -1.17 (inactive) in [13]; 0.503 (inactive) in [14]; 0.969 (inactive) in [15]. Besides, the composite z-score is -0.471 (inactive) in test [4], -0.139 in [10], 1.01 (inactive) in [11] and 0.489 in the test with XIP peptide (Xip251-270).

`COc1ccc([C@H]2OC[C@@H]3CCC(=O)N32)cc1`: the z-score in [1] is 0.219; in [2], 0.242 (inactive); in test [3], 0.526 (inactive); in [5] it was -0.133 (inactive); in test [6], 0.189 (inactive); in [7] it was 0.905 (inactive). For the same compound, the z-score in test [8] is 0.593 (inactive); in test [9], 0.131; in test [12] it was 0.401; in test [13], 0.119 (inactive); in test [14] it was -0.208 (inactive); in [15], -0.183 (inactive). Also, the composite z-score in [4] was -0.0915 (inactive); in [10], -0.199; in [11], 0.467 (inactive); in the test with XIP peptide (Xip251-270) it was 0.394.

For `O[C@@H](Cc1ccccc1)[C@@H](/C=C/C1CC1)NCc1cccc(Cl)c1`, the z-score in test [1] was -0.891; in test [2], -9.37 (active); in test [3], -1.22 (inactive); in [5], -0.344 (inactive); in [6] it was -1.15 (inactive); in [7], 0.451 (inactive). The z-score was -0.957 (inactive) in test [8]; -1.18 in [9]; -1.44 in [12]; 0.306 (inactive) in [13]; -0.303 (inactive) in test [14]; -0.682 (inactive) in test [15]. The composite z-score was -0.316 (inactive) in test [4], -0.175 in test [10], -0.58 (inactive) in test [11] and -0.134 in the test with XIP peptide (Xip251-270).

`[N-]=[N+]=Nc1ccccc1C[C@]1(C(=O)N2CCCCC2)COC(c2ccc(OCCCO)cc2)=N1`: the z-score in test [1] is 0.508; in test [2] it was -1.44 (inactive); in test [3], -0.823 (inactive); in test [5], -0.248 (inactive); in test [6] it was 0.266 (inactive); in test [7] it was 1.18 (inactive). The z-score was 0.344 (inactive) in test [8]; 0.552 in test [9]; -2.29 in test [12]; -6.17 (inactive) in [13]; 0.118 (inactive) in test [14]; -0.232 (inactive) in [15]. The composite z-score in test [4] was 1.78 (inactive); in test [10], 0.054; in test [11], 1.98 (inactive); with XIP peptide (Xip251-270) it was 0.204.
